A selection: hits, their analogues and other compounds. The true share with any hit is near 2.1%.
Shn3 3UTR inh = inhibitors of Schnurri-3 3'UTR reporter in osteoblasts; Clone20 osteoblast Shn3 3'UTR firefly luciferase, 24 h; inhibition, % at 12.5 µM; hit rate 0.52% among 360,000;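 active = mean inhibition of at least 75% with every replicate also reaching 75%; inconclusive = mean inhibition at least 75% but some replicate below; inactive = mean inhibition below 75%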
TRPM1 prom inh = reduces MITF-dependent TRPM1 promoter luciferase signal; SK-MEL-5 TRPM1 promoter luciferase, 24 h; inhibition, % at 12.5 µM; hit rate 0.83% among 330,000;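 active = mean inhibition across replicates of 60% or more, whatever share of single replicates reaches that level; inconclusive = some that reach 60%, reason not given; inactive = mean inhibition across replicates below 60%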
EBV LMP1 NFkB = Epstein-Barr LMP1 NF-kappaB reporter inhibition. LMP1-induced NF-kappaB luciferase reporter cells, luminescence. AID 504558. hit rate 0.69% among 350,000. inhibition, % at 12.5 µM; in the data active = inhibition above about 41%; inconclusive = no clear call, values can overlap the other calls
PAX8 reporter = PAX8 transcriptional activity inhibition | RMG-I TPO-luciferase reporter, SteadyGlo, 24 h | inhibition, % at 12.6 µM | hit rate 1.2% among 360,000;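 active = mean replicate inhibition at least 60% with every replicate also reaching 60%; inconclusive = only one of the two criteria is met; inactive = mean below 60% and not all replicates reaching 60%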;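 note: luciferase light reporting Pax8 driven TPO promoter activity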
aSyn UTR inh = 5' untranslated region of α-synuclein, MLPCN primary screen; alpha-synuclein 5'UTR reporter, inhibitor activity; inhibition, % (tested at 7.5 µM); hit rate 0.82% among 300,000; AID 1813; in the data active = inhibition above about 60%; inconclusive = no clear call, values can overlap the other calls;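 note: H4 neuroglioblastoma cells stably carrying SNCA 5'UTR luciferase fusion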
Numbers stand for hits; n = inactive; u = inconclusive; x = no result shown.

SMILES	Shn3 3UTR inh	TRPM1 prom inh	EBV LMP1 NFkB	PAX8 reporter	aSyn UTR inh
COc1cccc(CNC(=O)c2cc3c(C)nc4ccccc4c3o2)c1	u	x	n	n	n
CCc1nnc(NC(=O)c2ccncc2)s1	n	n	n	x	n
Cc1cccc(C)c1NC(=O)CN(C)C(=O)c1ccc2c(=O)n3c(nc2c1)CCC3	n	n	n	n	x
COc1cc(/C=C2/SC(=S)N(Cc3ccccc3)C2=O)ccc1OS(C)(=O)=O	n	n	n	n	n
CCOC(=O)C1(Cc2ccccc2C)CCCN(C(=O)CSC)C1 (stereo not drawn)	n	n	n	n	n
Cc1ccc(CCNC(=O)C2CCN(S(=O)(=O)c3ccc4nc5c(c(C(=O)O)c4c3)CCCC5)CC2)cc1	n	n	n	n	n
Cc1ccc(C=NNC(=O)c2cc(-c3cccnc3)nc3ccccc23)o1	n	n	n	n	x
COc1cc(/C=N/n2c(-c3ccc4c(c3)NC(=O)CO4)csc2=Nc2cccc(C)c2)ccc1O	n	n	n	n	n
CCOCC(=O)NC1CCc2cc(OC(=O)COCC)c(OC)c(OC)c2-c2ccc(SC)c(=O)cc21 (stereo not drawn)	n	n	n	91	x
COc1ccc2nc(NC(=O)c3ccc([N+](=O)[O-])o3)sc2c1	n	n	n	n	n
CCCNC(=O)C(=O)NCc1ccccn1	n	n	n	n	n
Cc1ccc(-c2nnc(SCC(=O)Nc3ccccc3F)o2)cc1	n	76	79	n	92
Cc1ccc(CN2CCC(NC(=O)c3ccccc3)CC2)cc1	n	n	n	n	n
c1ccc(-c2noc(-c3ccc4ccccc4c3)n2)nc1	88.6	79.0	82.5	x	113.1
COc1ccc(NC(=O)c2c(Nc3ccccc3)sc(C(=O)c3ccc(F)cc3)c2N)cc1	n	n	n	89	n
CCOc1ccccc1C(=O)NC1CC2CCCC(C1)N2Cc1nnnn1Cc1ccco1 (stereo not drawn)	n	n	57	n	n
Nc1c(C(=O)Nc2ccc(Cl)c(C(=O)O)c2)sc2nc3c(cc12)CCCC3	n	n	n	n	n
C=C1C(=O)C=C[C@]2(C)C[C@@H]3OC(=O)[C@](C)(O)[C@H]3C[C@@H]12	n	x	n	67	n
Cc1ccc(/C=C/c2nc3ccccc3s2)s1	n	n	42.9	x	71.4
C(=N\Nc1nc2ccccc2[nH]1)/c1ccccn1	89	83	n	62	112
CCCCN(CC)CCNC(=O)c1cc2c(-c3ccc(Cl)cc3)nn(C)c2s1	n	68	n	n	79
O=C1/C(=C\c2ccccc2)SC(=S)N1CCC(=O)N1CCCCC1CCO (stereo not drawn)	n	n	n	n	n
COc1cc(C2=NOC(C(=O)NCc3ccc(F)cc3)C2)cc(OC)c1OC (stereo not drawn)	n	n	n	x	77
CCOc1ccc(NC(=O)N2CCC(NC(=O)C(Cc3ccc(OC)c(OC)c3)NC(C)=O)CC2)cc1 (stereo not drawn)	n	n	n	x	n
CCN(CC)CCNc1cc(C)nc2c1C(=O)C(=O)C=C2N1CCCCC1	n	n	n	73.1	81.4
SMILES	Shn3 3UTR inh	TRPM1 prom inh	EBV LMP1 NFkB	PAX8 reporter	aSyn UTR inh
COc1ccc(S(=O)(=O)N2CC[C@@H]3[C@@H](CO)Nc4ccc(-c5ccc(C#N)cc5)cc4[C@@H]32)cc1	x	x	x	62.7	x
C[C@@H]1CCCCO[C@H](CN(C)C(=O)Nc2ccc(C(F)(F)F)cc2)[C@@H](C)CN([C@@H](C)CO)C(=O)c2cc(NS(=O)(=O)c3ccccc3)ccc2O1	x	x	x	81	x
COC(=O)C[C@H]1CC[C@@H]2[C@H](COc3ccc(NC(=O)Nc4cccc(F)c4)cc3C(=O)N2C)O1	x	x	x	n	x
Cc1ccc(C(=O)Nc2cccc(C(=O)O)c2)cc1	x	x	x	x	87
O=S(=O)(c1ccc(Cl)cc1)N1c2ccccc2Oc2nc3ccccc3nc21	x	n	n	x	n
O=C(Cc1ccccc1)N1CC[C@@H]2[C@@H](CO)Nc3ccc(-c4ccccc4)cc3[C@@H]21	x	x	x	n	x
COc1ccccc1-c1cnc(C(O)c2ccc(Cl)c(F)c2)[nH]1 (stereo not drawn)	n	x	x	n	x
COc1cc(OC)c(OC)cc1/C=N/Nc1nc2ccccc2[nH]1	n	n	n	n	n
CN(C)c1ccc2c(c1)OC(N)=C(C#N)C2c1cccc(F)c1 (stereo not drawn)	n	n	n	x	68
C[C@@H]1CCCCO[C@@H](CN(C)Cc2ccc(C(F)(F)F)cc2)[C@H](C)CN([C@H](C)CO)C(=O)c2cc(NC(=O)Nc3ccc(F)cc3)ccc2O1	x	x	x	69	x
COc1ccc(S(=O)(=O)Nc2ccc3c(c2)CC(=O)N([C@@H](C)CO)C[C@@H](C)[C@@H](CN(C)S(=O)(=O)c2ccccc2)O3)cc1	x	x	x	n	x
COc1cccc(C2=NOC(C(=O)NCc3ccc(F)cc3)C2)c1 (stereo not drawn)	n	n	n	x	n
O=C(Nc1ccccc1)C1=C[C@@H](c2ccc(Br)cc2)C[C@@H](OCc2ccc(CO)cc2)O1	n	n	n	n	n
CN(C)c1ccnc2sc(C(N)=O)c(N)c12	n	n	56	x	n
COc1ccc(C(=O)Nc2nc3ccccc3[nH]2)cc1	n	n	55.4	u	70.7
CCN1/C(=C/c2ccc3ccccc3[n+]2CC)C=Cc2ccccc21	91.1	101.6	52.6	x	n
CC(=O)c1ccc(Nc2nc(C)cc(C)n2)cc1	n	n	80	n	n
CCOC(=O)C1=C(O)/C(=C/c2ccc(-c3ccccc3C(=O)O)o2)SC1=Nc1ccc(C)cc1	x	n	n	n	x
NC(=O)CC(NC(=O)Cc1cccc2ccccc12)c1ccc(NCc2ccccc2)c([N+](=O)[O-])c1 (stereo not drawn)	n	n	n	n	n
C[C@@H]1CN([C@@H](C)CO)C(=O)c2cc(NS(=O)(=O)c3ccc(F)cc3)ccc2O[C@@H](C)CCCCO[C@H]1CN(C)S(=O)(=O)c1ccc(Cl)cc1	x	x	x	n	x
O=C(NC(CSCc1ccccc1)C(=O)N/N=C/c1ccc(O)cc1O)c1ccc([N+](=O)[O-])cc1 (stereo not drawn)	91.0	69.8	n	x	83.7
C[C@@H]1CN([C@H](C)CO)C(=O)c2ccccc2-c2ccccc2CO[C@@H]1CN(C)S(=O)(=O)c1cccc(F)c1	x	x	x	n	x
CCOc1ccccc1C1CC(=O)Nc2cc3c(cc21)OCO3 (stereo not drawn)	n	n	n	x	66
COC(=O)C[C@H]1C[C@@H]2c3cc(NC(=O)CN(C)C)ccc3O[C@@H]2[C@@H](CO)O1	x	x	x	n	x
CCN(CC)S(=O)(=O)c1cccc(C(=O)N/N=C/c2ccc([N+](=O)[O-])o2)c1	n	85	n	n	n
COc1ccc(O)c(C(c2c(C)[nH][nH]c2=O)c2c(C)[nH][nH]c2=O)c1	n	n	n	96.7	n
Fc1ccc(-c2csc3ncnc(N4CCc5ccccc5C4)c23)cc1	n	n	n	70	n
